TGFb inhibitor = inhibitors of TGF-b signaling; HepG2 CAGA-GFP TGF-b/SMAD3 reporter, GFP fluorescence, 18 h; TGF-beta stimulated, 500 pg/mL final; Potency, µM (series often up to 46.1 µM), inactives show at the highest dose activity, negative = inhibition, most hits filed as inhibitors; 1.2% of 410,000 active; AID 588855; further: potency means the concentration at half of the fitted maximal effect; on the % scale 0 is the no-effect control and ±100 the full control effect; nearly all actives have a fitted effect of over 65% in size
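Per well, imaged GFP fluorescence of HEPG2 CAGA-GFP cells gives the signal; cells get compound, then TGF-beta (500 pg/mL final), 18 h at 37 degrees C; %Activity versus -TGF-beta and +DMSO controls.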
HepG2 viability = kills HepG2 cells in TGF-b inhibitor counter-screen | Potency, µM (series often up to 46.1 µM), without a hit: at the top dose activity change, negative = cytotoxicity, most hits filed as cytotoxic | HepG2 CAGA-GFP viability, ATP luminescence, 18 h | 0.76% of 410,000 active; further: potency means the concentration at half of the fitted maximal effect
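CellTiter-Glo luminescence gave cytotoxicity after 18 hours at 37 degrees C. The cells were HepG2 CAGA-GFP in 1% FBS DMEM, stimulated with 500 pg/mL TGF-beta after compound addition. %Activity was normalised to no-cell wells (complete cell-killing) and DMSO (no toxicity), and curves were fitted and classified.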
IL1B secr inh = blocks inflammasome-driven IL-1 beta release. THP-1 LPS/ATP IL-1B secretion, AlphaLISA, 16 h; hits give low values. activity change, % at 57.5 µM. 4.7% of 360,000 active. AID 743279; in the data active means activity change below about -50%; inconclusive means mostly about -30% to -49%; further: on the % scale 0 is the no-effect control and ±100 the full control effect
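THP-1 cells pretreated 1 hr with compounds (up to 57.5 uM final), then stimulated with LPS (250 ng/mL final) plus ATP (1.25 mM final); secreted IL-1B measured by AlphaLISA after 16 hr, decreased signal indicating inhibition.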
DT40 TDP1 CPT = DT40-hTDP1 cell growth loss with CPT. AID 686979. chicken DT40 Tdp1-/-;hTDP1 cells + 20 nM CPT, ATP luminescence, 48 h. 12% of 420,000 active. Potency, µM (doses to about 46.2 µM), for inactives: top-dose activity change, negative = growth inhibition, most hits filed as inhibitors; further: potency means the concentration at half of the fitted maximal effect; on the % scale 0 is the no-effect control and ±100 the full control effect; nearly all actives have a fitted effect of over 55% in size
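Cell growth measured by CellTiter-Glo luminescence after a minimum 48 h, 37 C compound exposure with 20 nM CPT in Tdp1-knockout DT40 cells stably expressing hTDP1, seeded 400/well; qHTS titration format.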
TDP1 block = blocks human tyrosyl-DNA phosphodiesterase 1; AID 485290; recombinant TDP1, AlphaScreen DNA substrate cleavage; Potency, µM (titrated, usually from 130 µM), for inactives: at the top dose activity change, negative = inhibition, usual class: inhibitors; Q9NUW8; 0.28% of 350,000 active; further: potency means the concentration at half of the fitted maximal effect; on the % scale 0 is the no-effect control and ±100 the full control effect; nearly all actives have a fitted effect of over 40% in size
Target sequence (Q9NUW8 whole entry, looked up): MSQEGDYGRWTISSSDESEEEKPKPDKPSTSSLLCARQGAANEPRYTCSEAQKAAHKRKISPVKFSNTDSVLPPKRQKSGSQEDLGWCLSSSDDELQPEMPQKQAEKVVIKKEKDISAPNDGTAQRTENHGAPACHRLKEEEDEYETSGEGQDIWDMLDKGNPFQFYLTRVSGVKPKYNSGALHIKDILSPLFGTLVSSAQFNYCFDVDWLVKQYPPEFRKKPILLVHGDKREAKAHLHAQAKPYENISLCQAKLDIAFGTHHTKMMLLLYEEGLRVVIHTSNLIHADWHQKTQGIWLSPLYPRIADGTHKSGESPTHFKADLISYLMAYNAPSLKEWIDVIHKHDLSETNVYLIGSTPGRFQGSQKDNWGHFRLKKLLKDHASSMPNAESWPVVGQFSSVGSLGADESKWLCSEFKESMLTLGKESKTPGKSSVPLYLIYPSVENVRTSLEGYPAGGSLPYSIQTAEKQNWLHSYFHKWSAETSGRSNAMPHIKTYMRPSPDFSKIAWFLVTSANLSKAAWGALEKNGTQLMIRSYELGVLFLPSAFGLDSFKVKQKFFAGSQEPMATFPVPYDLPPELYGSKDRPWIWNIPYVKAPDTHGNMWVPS
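E. coli-derived human Tdp1, 1 nM final. Cpd preinc 15 min RT; substrate 15 nM final, 5 min RT; AS bead mix 10 ug/ml final, 10 min RT. Signal loss = tyrosine-FITC cleavage. No-enzyme wells = max signal.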
TDP1 cell noCPT = qHTS for Inhibitors of human tyrosyl-DNA phosphodiesterase 1 (TDP1): qHTS in cells in absence of CPT | DT40 Tdp1-/- hTDP1 cells, no CPT, ATP luminescence, 48 h | Potency, µM (highest dose often 46.2 µM), without a hit: top-dose activity change, negative = growth inhibition, usual class: inhibitors | 15% of 420,000 active; further: potency means the concentration at half of the fitted maximal effect; on the % scale 0 is the no-effect control and ±100 the full control effect; nearly all actives have a fitted effect of over 55% in size
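Growth of hTDP1-complemented DT40 Tdp1-knockout cells is measured by ATP luminescence after at least 48 hr compound exposure at 37 °C, with DMSO substituting for the 20 nM CPT used in the parallel screen.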
Active calls of the source: *; u = inconclusive; x = no result given; [ ] = another dose, or the depositor's remark. This is a sample that favours compounds with a hit; in the whole collection about 18% have one here. Unless noted, the call rests on the fitted dose curve; in most records, active means well fitted curve in the direction sought with a large enough effect; inconclusive means small, poorly fitted or top-dose-only effect, or another doubt; inactive means no such curve, though single readings can be large; an effect the other way counts as inactive or inconclusive.

SMILES	TGFb inhibitor	HepG2 viability	IL1B secr inh	DT40 TDP1 CPT	TDP1 block	TDP1 cell noCPT
COc1ccc(S(=O)(=O)N2CCC(Oc3ccc(-n4cnnn4)cc3)CC2)cc1OC	0%	-10%	x	u	5%	u
COCCNC(=S)N/N=C(\C)c1ccc(OC(F)F)cc1	u	-39%	-11	16µM*	x	3%
COc1cc(C2C(=O)N(C3CCCCCC3)CC(=O)N2CCc2ccccc2)ccc1OC(C)C (configuration not stated)	-11%	-6%	x	16µM*	10%	13µM*
Cc1[nH]c2ccccc2c1C(c1ccncc1)N1CCN(c2ccccn2)CC1 (configuration not stated)	-11%	-10%	48	u	8%	u
COCOc1cccc(CN2CCC2(C)C(=O)Nc2cc(OC)ccc2OC)c1 (configuration not stated)	-21%	-5%	24	26µM*	x	u
N#C/C(=C(/O)c1ccc(-c2cccc([N+](=O)[O-])c2)o1)c1nc2ccccc2s1	13µM*	-72%	66	u	8%	-23%
COc1ccc(NC(=O)CN2CCN(Cc3ccc(F)cc3)S2(=O)=O)cc1Cl	-31%	-19%	x	u	0%	21µM*
O=C(c1cc2ccccc2o1)N1CCN=C1SCc1cccnc1	-10%	0%	-58*	-23%	0%	-26%
COC(=O)c1ccc(NC(=O)CSc2nc3ncccc3[nH]2)cc1	-18%	33%	22	-21%	7%	21µM*
COc1ccccc1C(=O)Nc1ccccc1C(=O)OCc1cc(=O)n2c(C)csc2n1	5%	4%	x	10%	11%	-1%
O=C(O)/C=C/c1ccc(Cn2ccnc2)cc1	-11%	-12%	24	-19%	x	3%
Cn1nc([N+](=O)[O-])nc1S(C)(=O)=O	13µM*	20µM*	-101*	4.6µM*	2%	4.6µM*
S=C(NCCCN1CCOCC1)N1CCN(c2cccc(Cl)c2)CC1	-3%	-20%	u	u	x	18µM*
CCc1ccc2c(CN3CCc4cc(OC)c(OC)cc4C3)cc(=O)oc2c1	-13%	-29%	0	u	3%	23µM*
O=C(Nc1cccc(Cl)c1)N(Cc1nc2ccccc2c(=O)[nH]1)Cc1cccs1	-31%	-29%	u	23µM*	1%	23µM*
COc1ccc(N(CC(=O)NCC2CCCO2)C(=O)CCC(=O)Nc2cc(C)on2)cc1OC (configuration not stated)	11%	-6%	7	-20%	3%[0.0935 µM]	1%
COCCNC(=O)CN1C(=O)c2cccnc2Oc2ccc(Cl)cc21	u	16%	x	-1%	-1%	-11%
COc1ccc2c(c1)[C@H]1[C@H](CO2)[C@H](c2ccccc2)[C@]2(C)C(=O)Nc3cc(F)ccc3C(=O)N12	-17%	-16%	u	u	4%	18µM*
S=C(NCC1CCCO1)N1CCN(Cc2ccccc2)CC1 (configuration not stated)	3%	11%	-6	2%	x	-19%
Cc1nc2c(c(C)nn2-c2ccccc2)c(C)c1CCC(=O)Nc1ccccc1	8%	-11%	x	-11%	3%	-22%
CCCc1cc(=O)oc2c3c(cc(OCC(=O)NCCCn4ccnc4)c12)OC(C)(C)CC3	-5%	-54%	0	16µM*	x	26µM*
O=S(=O)(c1ccc2c(c1)OCCO2)N1CCN(S(=O)(=O)c2cccc[n+]2[O-])CC1	x	x	x	x	0%	x
C=CCN1C(=O)/C(=C\C(C)=C\c2ccccc2)SC1=S	12%	1%	u	14%	x	u
O=C(Nc1nc(COc2ccccc2)cs1)C12CC3CC(CC(C3)C1)C2	u	-18%	-28	22µM*	-4%	u
COc1ccc(CCCNC(=O)C2CCC(=O)N(CCc3cccc(F)c3)C2)cc1 (configuration not stated)	-3%	-3%	1	23µM*	4%	u
SMILES	TGFb inhibitor	HepG2 viability	IL1B secr inh	DT40 TDP1 CPT	TDP1 block	TDP1 cell noCPT
CCC(C)CN1C(=O)CSCC1(C)C(=O)NC(C)C (configuration not stated)	x	x	-13	11%	x	19%
O=C(COc1cccnc1[N+](=O)[O-])c1ccc(Cl)s1	-1%	-3%	-11	16µM*	1%	16µM*
[N-]=[N+]=NC(c1ccccc1)C(NC(=O)c1cc(C(F)(F)F)cc(C(F)(F)F)c1)c1ccccc1 (configuration not stated)	x	x	12	u	x	23µM*
O=C1CC(NS(=O)(=O)c2ccc3ccccc3c2)CN1c1ccccc1 (configuration not stated)	-17%	-5%	-8	10%	x	u
COC(=O)[C@@]1(Cc2ccccc2)[C@H]2C(=O)N(C)C(=O)[C@H]2[C@H]2CN=C(SCC(=O)c3ccccc3)N21	-19%	-8%	3	-4%	0%[56.1 µM]	u
Cc1ccc(OCCCCn2cnc3ccccc32)cc1	-25%	-15%	-19	16µM*	7%	21µM*
CC(=O)N(C)C[C@H]1Oc2ncc(Br)cc2C(=O)N([C@H](C)CO)C[C@@H]1C	2%	-2%	17	6%	x	-1%
CCOc1cc2c(C#N)c(N3CCNCC3)nc(N)c2c(N)n1	-6%	-20%	-2	-4%	-6%	-15%
CCCC(C)C(=O)Nc1nc(C)c(-c2csc(Nc3ccccc3OC)n2)s1 (configuration not stated)	9%	-5%	3	16µM*	8%	23µM*
NC(=O)CC(NC(=O)c1ccccc1)c1ccc(NCC2CC2)c([N+](=O)[O-])c1 (configuration not stated)	u	-17%	0	23µM*	2%	u
COC(=O)[C@H]1C[C@H](OC(=O)Nc2cccs2)[C@@]2(O)CN(S(=O)(=O)c3ccc(C)cc3)CC2[C@H]1C(=O)OC (some centres not stated)	u	-42%	-56*	u	x	u
CCCCCCCNC1=CC(=O)CC(c2ccccc2)C1 (configuration not stated)	u	-39%	63	6.5µM*	-4%	5.8µM*
CN(C)c1ccc(C(c2ccc(N(C)C)cc2)c2ccc([N+](=O)[O-])cc2)cc1	4%	-31%	-50*	u	11%	u
COC(=O)C1CN(C(=O)COc2ccc(C)c(C)c2)c2ccccc2O1 (configuration not stated)	-3%	-8%	39	3%	x	2%
COc1cccc(OC)c1C(=O)Nc1nc(COc2ccccc2)cs1	-5%	-26%	9	-26%	5%	u
CC(=O)c1ccc(N2CCN(C(=O)Cn3cnc(S(=O)(=O)N4CCCCC4)c3)CC2)cc1	27%	11%	0	u	-1%	-9%
CCN(CC)C(=O)Cn1cc(S(=O)(=O)CC(=O)NCCc2ccc(OC)c(OC)c2)c2ccccc21	0%	22%	-10	10%	-1%	-5%
O=C(Nc1ccccc1O)c1cccc(NC(=O)c2ccco2)c1	-2%	2%	57	21µM*	x	13µM*

Assay outcomes: PubChem BioAssay, National Center for Advancing Translational Sciences (NCATS)
